Reference: the supplement of paper PMC10849652
Of roughly 8,800 targets only a part is listed; those with a hit were picked by preference. About 0.5% of all pairs of compound and target were hits.

Columns and labels:
Assay in all cases: log2 fold change, soluble protein after heating vs DMSO (PISA); higher = thermal stabilisation; K562 lysate, 10 uM; active = over 0.2 and 3.5 SD of the protein, either way, in both replicates (recomputed)
[1] = compound: CCCS(=O)(=O)Nc1ccc(F)c(C(=O)c2c[nH]c3ncc(Cl)cc23)c1F
Summary of the method: (§1)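 To prepare the extract, K562 pellets were dounce-homogenised in PBS pH 7.4 with 1 mM MgCl2, giving crude material at 1 mg/mL protein. This was treated with 10 μM compound for 30 min, then heated in aliquots for 3 min over 48°C-58°C before pooling and addition of NP-40 to 0.5% at 4°C. Centrifugation at 21,000xg for 90 min left soluble protein in the supernatant, which TMTpro 16plex LC-MS/MS quantified with equalised channel sums. Results are log-two fold changes in thermal stability compared with solvent controls, from duplicates.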

barasertib = compound: CCN(CCCOc1ccc2c(Nc3cc(CC(=O)Nc4cccc(F)c4)[nH]n3)ncnc2c1)CCOP(=O)(O)O [barasertib]
Summary of the method: as §1

volasertib = compound: CC[C@@H]1C(=O)N(C)c2cnc(Nc3ccc(C(=O)N[C@H]4CC[C@H](N5CCN(CC6CC6)CC5)CC4)cc3OC)nc2N1C(C)C [volasertib]
Summary of the method: as §1

[2] = compound: CCn1c(C(=O)N(C2CC2)C2CC2)cc2c3c(ncn3C)c(Nc3cc(C)n(C)n3)nc21
Summary of the method: as §1

[3] = compound: CCn1cc(-c2ccnc3[nH]c(-c4cccc(CN(C)C)c4)cc23)c(-c2ccc(NC(=O)N(C)C)cc2)n1
Summary of the method: as §1

[4] = compound: CN1CCC(CNc2ccc3ncc(-c4cccc(OC(F)(F)F)c4)n3n2)CC1
Summary of the method: as §1

saracatinib = compound: CN1CCN(CCOc2cc(OC3CCOCC3)c3c(Nc4c(Cl)ccc5c4OCO5)ncnc3c2)CC1 [saracatinib]
Summary of the method: as §1

sotrastaurin = compound: CN1CCN(c2nc(C3=C(c4c[nH]c5ccccc45)C(=O)NC3=O)c3ccccc3n2)CC1 [sotrastaurin]
Summary of the method: as §1

[5] = compound: CC[C@@H]1C(=O)N(C)c2cnc(Nc3ccc(C(=O)NC4CCN(C)CC4)cc3OC)nc2N1C1CCCC1
Summary of the method: as §1

vemurafenib = compound: CCCS(=O)(=O)Nc1ccc(F)c(C(=O)c2c[nH]c3ncc(-c4ccc(Cl)cc4)cc23)c1F [vemurafenib]
Summary of the method: as §1

Measured: log2 fold change

CDK11A (UniProt Q9UQ88)
UniProt Q9UQ88, sequence (Q9UQ88 whole entry, looked up): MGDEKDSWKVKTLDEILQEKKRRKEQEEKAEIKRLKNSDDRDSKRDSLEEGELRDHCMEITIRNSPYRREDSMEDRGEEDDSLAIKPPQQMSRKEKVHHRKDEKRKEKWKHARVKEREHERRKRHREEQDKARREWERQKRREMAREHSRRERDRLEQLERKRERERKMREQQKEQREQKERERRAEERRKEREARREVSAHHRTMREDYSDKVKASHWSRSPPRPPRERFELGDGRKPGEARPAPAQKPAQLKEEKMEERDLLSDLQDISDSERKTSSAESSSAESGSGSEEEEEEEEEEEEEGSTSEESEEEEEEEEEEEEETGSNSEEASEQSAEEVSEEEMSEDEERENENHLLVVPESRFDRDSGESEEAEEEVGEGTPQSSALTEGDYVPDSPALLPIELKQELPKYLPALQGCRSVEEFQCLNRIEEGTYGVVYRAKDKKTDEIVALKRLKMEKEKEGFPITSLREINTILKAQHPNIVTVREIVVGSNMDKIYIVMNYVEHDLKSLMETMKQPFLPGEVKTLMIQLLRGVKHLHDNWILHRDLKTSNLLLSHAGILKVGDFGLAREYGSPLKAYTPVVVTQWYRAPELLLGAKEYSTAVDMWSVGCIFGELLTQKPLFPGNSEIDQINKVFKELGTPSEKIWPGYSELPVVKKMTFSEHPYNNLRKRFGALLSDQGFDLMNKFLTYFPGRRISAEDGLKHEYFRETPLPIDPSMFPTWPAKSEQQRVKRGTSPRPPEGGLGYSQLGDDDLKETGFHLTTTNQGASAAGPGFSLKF
inactive: [1] -0.019 | barasertib 0.029 | volasertib -0.135 | [2] 0.047 | [3] 0.127 | [4] -0.099 | saracatinib -0.069 | sotrastaurin -0.026

CDC14A isoform 2 (UniProt Q9UNH5)
inactive: [1] -0.271 | volasertib 0.085 | [2] 0.101 | sotrastaurin 0.058

CCND3 (UniProt P30281)
inactive: barasertib 0.014 | [5] -0.056 | [2] -0.112 | [3] -0.116 | [4] 0.075 | saracatinib 0.086 | sotrastaurin 0.016

CDK17 isoform 2 (UniProt Q00537)
inactive: vemurafenib -0.115 | barasertib 0.011 | [5] -0.078 | [2] -0.007 | [3] 0.091 | [4] -0.299 | saracatinib -0.017 | sotrastaurin 0.03

ATXN2 (UniProt F8WB06)
inactive: saracatinib -0.088

C15orf39 (UniProt Q6ZRI6)
UniProt Q6ZRI6, sequence (Q6ZRI6 whole entry, looked up): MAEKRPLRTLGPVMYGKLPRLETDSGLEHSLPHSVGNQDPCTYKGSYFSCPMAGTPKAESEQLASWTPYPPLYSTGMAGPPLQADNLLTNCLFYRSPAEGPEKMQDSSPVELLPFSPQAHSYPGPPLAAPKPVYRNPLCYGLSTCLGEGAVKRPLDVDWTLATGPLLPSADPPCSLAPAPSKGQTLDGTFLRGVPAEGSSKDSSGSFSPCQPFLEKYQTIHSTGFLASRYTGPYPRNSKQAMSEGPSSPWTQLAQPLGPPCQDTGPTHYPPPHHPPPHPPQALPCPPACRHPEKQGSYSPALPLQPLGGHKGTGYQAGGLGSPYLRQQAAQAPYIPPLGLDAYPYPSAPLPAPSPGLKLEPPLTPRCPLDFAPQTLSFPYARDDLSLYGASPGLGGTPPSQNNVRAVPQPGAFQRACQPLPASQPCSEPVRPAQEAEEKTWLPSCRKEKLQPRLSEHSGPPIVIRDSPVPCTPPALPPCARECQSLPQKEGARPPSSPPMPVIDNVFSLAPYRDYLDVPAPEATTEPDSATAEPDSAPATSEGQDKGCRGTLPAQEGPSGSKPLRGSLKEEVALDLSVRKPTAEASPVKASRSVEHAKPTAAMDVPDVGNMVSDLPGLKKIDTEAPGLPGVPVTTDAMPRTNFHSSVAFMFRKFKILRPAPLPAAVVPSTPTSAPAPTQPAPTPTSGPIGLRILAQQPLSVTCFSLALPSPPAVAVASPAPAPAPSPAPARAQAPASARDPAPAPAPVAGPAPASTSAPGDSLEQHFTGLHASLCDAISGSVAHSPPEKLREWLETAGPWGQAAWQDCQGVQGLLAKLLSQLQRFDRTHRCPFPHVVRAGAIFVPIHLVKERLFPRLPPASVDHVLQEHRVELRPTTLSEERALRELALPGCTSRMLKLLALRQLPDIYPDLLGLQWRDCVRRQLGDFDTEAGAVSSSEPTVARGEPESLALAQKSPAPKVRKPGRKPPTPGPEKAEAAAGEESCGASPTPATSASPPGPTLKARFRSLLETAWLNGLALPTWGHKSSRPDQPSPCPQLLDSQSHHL
inactive: barasertib -0.012 | [5] -0.047 | [2] -0.008 | [3] 0.08 | [4] 0.132 | saracatinib 0.025 | sotrastaurin 0.042

ATG10 (UniProt Q9H0Y0)
UniProt Q9H0Y0, sequence (Q9H0Y0 whole entry, looked up): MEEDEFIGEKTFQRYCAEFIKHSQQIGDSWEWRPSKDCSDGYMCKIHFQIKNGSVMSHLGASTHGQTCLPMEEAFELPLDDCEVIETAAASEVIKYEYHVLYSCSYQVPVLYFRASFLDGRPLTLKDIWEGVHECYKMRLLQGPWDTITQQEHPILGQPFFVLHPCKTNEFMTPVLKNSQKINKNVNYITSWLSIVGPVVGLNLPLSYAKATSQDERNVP
inactive: vemurafenib 0.026 | barasertib 0.092 | [5] 0.016 | [2] 0.012 | [3] -0.021 | [4] 0.01 | saracatinib -0.021 | sotrastaurin 0.038

ATE1 (UniProt O95260)
inactive: [1] 0.061 | barasertib -0.051 | volasertib 0.002 | [3] 0.082 | [4] 0.003 | sotrastaurin 0.021

BMT2 (UniProt Q1RMZ1)
inactive: [3] 0.004 | [4] 0.096

CDC25A (UniProt P30304)
UniProt P30304, sequence (P30304 whole entry, looked up): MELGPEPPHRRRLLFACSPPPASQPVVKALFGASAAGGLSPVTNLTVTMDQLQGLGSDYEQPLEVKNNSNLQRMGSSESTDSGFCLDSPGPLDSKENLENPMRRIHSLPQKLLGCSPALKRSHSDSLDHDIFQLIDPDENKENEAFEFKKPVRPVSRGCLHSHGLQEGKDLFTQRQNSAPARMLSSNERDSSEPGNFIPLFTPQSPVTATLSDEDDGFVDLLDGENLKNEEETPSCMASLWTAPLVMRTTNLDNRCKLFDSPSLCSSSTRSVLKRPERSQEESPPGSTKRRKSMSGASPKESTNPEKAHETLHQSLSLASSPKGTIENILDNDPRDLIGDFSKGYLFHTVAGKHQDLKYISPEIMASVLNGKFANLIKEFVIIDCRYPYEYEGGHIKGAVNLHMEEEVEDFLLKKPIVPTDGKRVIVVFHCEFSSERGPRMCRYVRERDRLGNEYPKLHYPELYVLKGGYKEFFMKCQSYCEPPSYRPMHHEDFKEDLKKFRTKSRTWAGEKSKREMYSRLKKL
inactive: [1] 0.038 | volasertib -0.053 | [2] 0.033 | saracatinib -0.022 | sotrastaurin 0.092

CAD (UniProt H7BZB3)
inactive: vemurafenib -0.063 | [5] 0.144 | [3] -0.02 | [4] -0.027

BBS7 (UniProt Q8IWZ6)
UniProt Q8IWZ6, sequence (Q8IWZ6 whole entry, looked up): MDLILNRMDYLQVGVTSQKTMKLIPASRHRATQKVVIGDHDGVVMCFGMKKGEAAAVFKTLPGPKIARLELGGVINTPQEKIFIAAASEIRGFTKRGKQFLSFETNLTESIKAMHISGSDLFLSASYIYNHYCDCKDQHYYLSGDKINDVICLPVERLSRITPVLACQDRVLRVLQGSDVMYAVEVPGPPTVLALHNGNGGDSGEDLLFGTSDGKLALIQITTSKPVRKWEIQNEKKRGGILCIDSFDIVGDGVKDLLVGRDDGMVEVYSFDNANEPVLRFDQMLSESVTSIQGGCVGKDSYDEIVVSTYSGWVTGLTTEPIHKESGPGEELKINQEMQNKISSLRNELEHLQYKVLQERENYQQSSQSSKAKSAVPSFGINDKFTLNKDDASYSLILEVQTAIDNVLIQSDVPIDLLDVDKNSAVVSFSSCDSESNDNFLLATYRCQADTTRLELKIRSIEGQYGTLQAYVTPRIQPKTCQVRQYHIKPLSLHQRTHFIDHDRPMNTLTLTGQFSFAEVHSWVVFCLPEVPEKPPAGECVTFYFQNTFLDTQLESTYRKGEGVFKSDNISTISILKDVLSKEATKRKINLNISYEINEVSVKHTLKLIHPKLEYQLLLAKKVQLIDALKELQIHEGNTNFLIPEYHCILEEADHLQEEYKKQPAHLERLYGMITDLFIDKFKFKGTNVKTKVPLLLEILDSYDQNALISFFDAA
inactive: vemurafenib 0.375 | [5] -0.082 | [2] 0.026 | [3] -0.255 | [4] 0.067 | saracatinib 0.217 | sotrastaurin 0.044

BNIP3 (UniProt Q12983)
UniProt Q12983, sequence (Q12983 whole entry, looked up): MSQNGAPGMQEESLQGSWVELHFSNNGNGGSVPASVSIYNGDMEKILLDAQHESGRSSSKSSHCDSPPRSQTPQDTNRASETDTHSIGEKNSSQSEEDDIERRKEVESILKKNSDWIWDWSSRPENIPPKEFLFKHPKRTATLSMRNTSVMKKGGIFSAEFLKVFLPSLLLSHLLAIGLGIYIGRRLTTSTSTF
inactive: [1] 0.035 | barasertib -0.037 | [5] 0.069 | volasertib 0.116 | [2] -0.023 | [3] -0.307 | [4] 0.149 | saracatinib 0.118 | sotrastaurin 0.03

CDCA8 (UniProt Q53HL2)
active: [3] 0.677
inactive: vemurafenib 0.025 | barasertib 0.106 | [5] 0.051 | [4] -0.034 | saracatinib 0.171

CCP110 (UniProt O43303)
inactive: vemurafenib -0.202 | barasertib 0.07 | [5] -0.141 | [2] -0.022 | saracatinib -0.06 | sotrastaurin 0.005

CCDC130 (UniProt P13994)
UniProt P13994, sequence (P13994 whole entry, looked up): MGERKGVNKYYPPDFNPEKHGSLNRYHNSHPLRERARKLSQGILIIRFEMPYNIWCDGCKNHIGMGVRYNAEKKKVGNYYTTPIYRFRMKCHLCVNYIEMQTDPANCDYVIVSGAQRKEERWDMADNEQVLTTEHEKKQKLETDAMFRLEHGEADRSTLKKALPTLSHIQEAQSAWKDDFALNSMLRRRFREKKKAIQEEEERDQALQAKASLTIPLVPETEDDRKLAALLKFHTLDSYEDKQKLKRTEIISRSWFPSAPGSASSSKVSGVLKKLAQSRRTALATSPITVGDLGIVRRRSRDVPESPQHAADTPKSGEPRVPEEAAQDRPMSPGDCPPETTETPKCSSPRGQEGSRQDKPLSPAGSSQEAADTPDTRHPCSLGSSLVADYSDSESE
inactive: barasertib 0.045 | [5] 0.036 | [2] -0.027 | sotrastaurin 0.147

ATPSCKMT (UniProt Q6P4H8)
UniProt Q6P4H8, sequence (Q6P4H8 whole entry, looked up): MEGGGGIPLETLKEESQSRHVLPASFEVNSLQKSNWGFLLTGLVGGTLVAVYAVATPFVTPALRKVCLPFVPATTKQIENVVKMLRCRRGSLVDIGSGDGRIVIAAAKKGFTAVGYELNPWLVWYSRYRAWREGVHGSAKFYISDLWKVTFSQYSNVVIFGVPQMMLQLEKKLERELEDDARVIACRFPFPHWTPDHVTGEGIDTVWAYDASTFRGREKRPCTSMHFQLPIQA
inactive: barasertib -0.019 | [5] 0.171 | [2] 0.077 | saracatinib 0.053 | sotrastaurin -0.007

CCAR2 (UniProt G3V119)
inactive: [1] 0.087 | volasertib -0.074

CASC1 (UniProt Q6TDU7)
UniProt Q6TDU7, sequence (Q6TDU7 whole entry, looked up): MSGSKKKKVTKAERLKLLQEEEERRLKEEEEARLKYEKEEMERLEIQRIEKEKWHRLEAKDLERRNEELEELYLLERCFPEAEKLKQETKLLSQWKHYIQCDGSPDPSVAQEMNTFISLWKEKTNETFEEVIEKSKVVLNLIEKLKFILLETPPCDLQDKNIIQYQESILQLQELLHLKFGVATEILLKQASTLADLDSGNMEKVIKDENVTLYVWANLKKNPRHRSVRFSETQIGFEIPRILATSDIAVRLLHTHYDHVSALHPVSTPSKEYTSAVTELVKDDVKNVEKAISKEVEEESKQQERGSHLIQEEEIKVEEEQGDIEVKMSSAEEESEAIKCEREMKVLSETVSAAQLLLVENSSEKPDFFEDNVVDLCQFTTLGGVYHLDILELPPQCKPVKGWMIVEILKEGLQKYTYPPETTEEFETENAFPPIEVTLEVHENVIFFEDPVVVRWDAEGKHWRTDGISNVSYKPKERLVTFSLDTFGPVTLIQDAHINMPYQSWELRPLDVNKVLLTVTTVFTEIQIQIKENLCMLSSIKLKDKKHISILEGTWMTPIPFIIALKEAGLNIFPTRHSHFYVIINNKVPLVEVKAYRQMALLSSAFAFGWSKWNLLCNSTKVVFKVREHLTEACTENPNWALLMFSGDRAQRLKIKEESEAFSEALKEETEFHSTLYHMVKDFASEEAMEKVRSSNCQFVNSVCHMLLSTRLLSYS
inactive: barasertib 1.04 | [2] -0.217 | [3] 0.034 | [4] 0.006

C8orf88 (UniProt P0DMB2)
UniProt P0DMB2, sequence (P0DMB2 whole entry, looked up): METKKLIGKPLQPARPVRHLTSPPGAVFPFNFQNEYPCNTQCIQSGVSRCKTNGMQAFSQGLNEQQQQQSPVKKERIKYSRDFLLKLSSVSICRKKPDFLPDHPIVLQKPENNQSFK
inactive: barasertib -0.053 | [2] 0.027 | [3] 0.084 | [4] 0.011 | saracatinib 0.051 | sotrastaurin -0.015

CENPV (UniProt Q7Z7K6)
inactive: vemurafenib -0.104 | barasertib 0 | [5] -0.033 | [2] 0.19 | [3] 0.264 | [4] -0.004 | sotrastaurin 0.007

ATG4D (UniProt Q86TL0)
inactive: barasertib -0.074 | [5] 0.055 | [2] 0.116 | saracatinib -0.188 | sotrastaurin 0.058

B3GALT6 (UniProt Q96L58)
inactive: barasertib 0.002 | [2] 0.115 | saracatinib -0.172 | sotrastaurin 0.067

CEP295 isoform 3 (UniProt Q9C0D2)
inactive: [1] -0.058 | barasertib -0.039 | [5] 0.052 | volasertib 0.043 | [2] -0.028 | [3] -0.387 | [4] 0.001 | sotrastaurin 0.005

CDAN1 (UniProt H3BPZ6)
inactive: sotrastaurin 0.175

CAPNS1 (UniProt U3KPR7)
inactive: [1] -0.125 | barasertib 0.424 | volasertib -0.01
